# Assay results reported in paper PMC7862700, “An all-to-all approach to the identification of sequence-specific readers for epigenetic DNA modifications on cytosine”.
# Key:
# Assay in all cases: DAPPL (digital affinity profiling via proximity ligation, sequencing); 10 mM Tris-HCl pH 7.5, 50 mM NaCl, 1 mM DTT, 4% glycerol, room temperature, 30 min; GST-TFs on glutathione beads, 16-mer random dsDNA library, 0.1% formaldehyde crosslink after washing; high values mean tight binding
# Conditions in all cases: protein: recombinant; tags: N-terminal GST; dsDNA, one strand shown
# FLI1 = molecular target: T1, FLI1 (Homo sapiens, UniProt Q01543 1-452)
# T1 sequence: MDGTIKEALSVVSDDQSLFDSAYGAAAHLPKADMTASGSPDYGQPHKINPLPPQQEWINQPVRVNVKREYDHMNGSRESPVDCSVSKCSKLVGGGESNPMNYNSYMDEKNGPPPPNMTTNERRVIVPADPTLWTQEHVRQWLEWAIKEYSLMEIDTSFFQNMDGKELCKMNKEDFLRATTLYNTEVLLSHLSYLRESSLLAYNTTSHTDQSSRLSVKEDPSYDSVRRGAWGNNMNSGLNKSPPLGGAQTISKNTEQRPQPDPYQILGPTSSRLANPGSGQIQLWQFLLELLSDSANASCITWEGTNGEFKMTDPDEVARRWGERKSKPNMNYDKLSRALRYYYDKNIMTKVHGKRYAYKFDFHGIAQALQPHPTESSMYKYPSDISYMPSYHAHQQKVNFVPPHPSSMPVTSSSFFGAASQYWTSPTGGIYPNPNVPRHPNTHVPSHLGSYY
# Method in brief: (§1)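 Human transcription factors were made in yeast as GST fusions, captured on glutathione beads and barcoded with DNA. With a tag-only sample included, the pool was incubated with 200 nmole of a random double-stranded 16-mer DNA library in Tris/NaCl/DTT/glycerol buffer at room temperature for 30 min, then crosslinked with 0.1% formaldehyde after washing, ligated by proximity, amplified and sequenced. For binding signal, each hexamer's read frequency for a factor is divided by its frequency for the tag-only sample.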
# ELK1 = molecular target: T2, ELK1 (Homo sapiens, UniProt P19419 1-428)
# T2 sequence: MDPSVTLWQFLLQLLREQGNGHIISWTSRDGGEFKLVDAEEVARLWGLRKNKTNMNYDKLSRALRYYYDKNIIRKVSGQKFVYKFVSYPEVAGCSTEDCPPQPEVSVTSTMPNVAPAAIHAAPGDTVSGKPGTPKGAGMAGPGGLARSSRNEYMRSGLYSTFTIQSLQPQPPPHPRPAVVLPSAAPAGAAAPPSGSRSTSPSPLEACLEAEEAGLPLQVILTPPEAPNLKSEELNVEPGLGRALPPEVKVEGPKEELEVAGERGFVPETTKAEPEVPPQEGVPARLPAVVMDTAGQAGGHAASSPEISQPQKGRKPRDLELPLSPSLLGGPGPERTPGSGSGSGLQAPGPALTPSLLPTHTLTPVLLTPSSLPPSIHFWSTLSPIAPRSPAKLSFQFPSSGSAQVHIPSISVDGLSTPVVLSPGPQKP
# Method in brief: as §1
# GABPA = molecular target: T3, GABPA (Homo sapiens, UniProt Q06546 1-454)
# T3 sequence: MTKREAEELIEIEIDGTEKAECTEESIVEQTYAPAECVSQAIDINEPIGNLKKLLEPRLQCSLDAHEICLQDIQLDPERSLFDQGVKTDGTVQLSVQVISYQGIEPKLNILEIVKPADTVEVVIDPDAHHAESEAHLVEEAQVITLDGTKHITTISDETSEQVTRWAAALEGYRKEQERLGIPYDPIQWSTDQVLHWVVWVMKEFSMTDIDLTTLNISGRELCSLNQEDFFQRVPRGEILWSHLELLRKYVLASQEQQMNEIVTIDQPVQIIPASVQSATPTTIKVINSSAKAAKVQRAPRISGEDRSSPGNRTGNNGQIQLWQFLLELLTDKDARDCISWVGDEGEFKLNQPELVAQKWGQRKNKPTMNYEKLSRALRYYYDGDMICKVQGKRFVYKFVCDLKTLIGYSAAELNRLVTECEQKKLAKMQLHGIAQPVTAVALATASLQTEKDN
# Method in brief: as §1
# ERG = molecular target: T4, ERG (Homo sapiens, UniProt P11308 1-479)
# T4 sequence: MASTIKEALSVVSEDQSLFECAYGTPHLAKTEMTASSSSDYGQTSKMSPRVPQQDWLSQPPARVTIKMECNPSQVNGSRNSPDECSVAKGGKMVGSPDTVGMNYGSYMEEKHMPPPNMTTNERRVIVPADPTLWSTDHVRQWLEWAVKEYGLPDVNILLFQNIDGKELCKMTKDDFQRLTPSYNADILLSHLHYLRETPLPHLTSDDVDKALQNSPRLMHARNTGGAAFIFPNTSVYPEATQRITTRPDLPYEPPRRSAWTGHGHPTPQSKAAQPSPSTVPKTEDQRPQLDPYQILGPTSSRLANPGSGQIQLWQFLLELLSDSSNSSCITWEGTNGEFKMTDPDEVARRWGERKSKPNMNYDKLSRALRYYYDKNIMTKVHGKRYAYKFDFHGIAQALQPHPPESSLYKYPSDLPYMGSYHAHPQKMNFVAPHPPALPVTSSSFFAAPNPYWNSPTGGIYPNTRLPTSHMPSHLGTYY
# Method in brief: as §1
# ELF1 = ELF1 (Homo sapiens, UniProt P32519 1-619)
# Sequence of ELF1 (P32519 whole entry): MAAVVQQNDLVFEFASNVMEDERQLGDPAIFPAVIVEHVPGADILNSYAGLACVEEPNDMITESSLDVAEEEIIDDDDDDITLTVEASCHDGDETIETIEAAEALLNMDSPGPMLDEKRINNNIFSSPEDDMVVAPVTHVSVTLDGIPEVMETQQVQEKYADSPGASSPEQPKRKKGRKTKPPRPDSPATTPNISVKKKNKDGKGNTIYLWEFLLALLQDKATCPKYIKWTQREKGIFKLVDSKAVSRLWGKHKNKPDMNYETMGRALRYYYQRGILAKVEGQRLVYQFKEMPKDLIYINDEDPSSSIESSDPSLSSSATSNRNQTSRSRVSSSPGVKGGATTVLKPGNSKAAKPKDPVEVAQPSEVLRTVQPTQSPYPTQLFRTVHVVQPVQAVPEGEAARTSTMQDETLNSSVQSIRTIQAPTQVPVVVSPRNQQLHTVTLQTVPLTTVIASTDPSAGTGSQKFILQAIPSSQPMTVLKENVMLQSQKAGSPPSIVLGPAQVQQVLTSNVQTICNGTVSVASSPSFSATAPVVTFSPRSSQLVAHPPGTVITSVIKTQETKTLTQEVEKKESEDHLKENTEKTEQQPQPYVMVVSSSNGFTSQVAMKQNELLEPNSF
# Method in brief: as §1
# EHF = molecular target: T5, EHF (Homo sapiens, UniProt Q9NZC4 1-300)
# T5 sequence: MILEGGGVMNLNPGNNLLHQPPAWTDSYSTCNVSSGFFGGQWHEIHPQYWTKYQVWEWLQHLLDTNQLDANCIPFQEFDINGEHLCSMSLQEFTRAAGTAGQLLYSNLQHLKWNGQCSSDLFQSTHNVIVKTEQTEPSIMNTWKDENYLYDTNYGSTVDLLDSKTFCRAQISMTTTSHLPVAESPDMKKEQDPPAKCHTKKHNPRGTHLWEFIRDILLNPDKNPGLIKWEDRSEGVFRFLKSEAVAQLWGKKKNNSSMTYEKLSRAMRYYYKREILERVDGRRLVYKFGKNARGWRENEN
# Method in brief: as §1
# SPI1 = SPI1 (Homo sapiens, UniProt P17947 1-270)
# Method in brief: as §1
# SPIB = SPIB (Homo sapiens, UniProt Q01892 1-262)
# Sequence of SPIB (Q01892 whole entry): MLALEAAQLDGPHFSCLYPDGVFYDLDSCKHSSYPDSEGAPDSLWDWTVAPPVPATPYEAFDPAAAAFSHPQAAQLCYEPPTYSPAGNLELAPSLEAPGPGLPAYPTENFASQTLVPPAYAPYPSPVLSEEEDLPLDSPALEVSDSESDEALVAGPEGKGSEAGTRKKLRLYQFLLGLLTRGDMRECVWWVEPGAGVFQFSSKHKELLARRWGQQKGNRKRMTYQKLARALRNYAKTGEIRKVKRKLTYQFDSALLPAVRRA
# Method in brief: as §1
# ELK3 = molecular target: T6, ELK3 (Homo sapiens, UniProt P41970 1-407)
# T6 sequence: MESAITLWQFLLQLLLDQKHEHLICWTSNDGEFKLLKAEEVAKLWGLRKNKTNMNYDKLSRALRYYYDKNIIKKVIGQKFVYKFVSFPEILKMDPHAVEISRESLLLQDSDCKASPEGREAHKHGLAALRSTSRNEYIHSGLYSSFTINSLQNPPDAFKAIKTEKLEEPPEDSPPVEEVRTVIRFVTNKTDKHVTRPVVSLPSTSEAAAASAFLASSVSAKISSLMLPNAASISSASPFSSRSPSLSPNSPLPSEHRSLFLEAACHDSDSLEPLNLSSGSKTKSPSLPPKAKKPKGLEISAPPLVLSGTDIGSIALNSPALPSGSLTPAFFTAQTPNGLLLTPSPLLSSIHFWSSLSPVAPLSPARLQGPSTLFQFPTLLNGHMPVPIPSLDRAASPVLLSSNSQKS
# Method in brief: as §1
sequence,measurement,setting,value
ATTGGG,binding signal,FLI1,"1.23 fold enrichment (6-mer frequency, TF over GST control)"
same,binding signal,ELK1,"1.24 fold enrichment (6-mer frequency, TF over GST control)"
same,binding signal,GABPA,"1.33 fold enrichment (6-mer frequency, TF over GST control)"
same,binding signal,ERG,"1.13 fold enrichment (6-mer frequency, TF over GST control)"
same,binding signal,ELF1,"1.21 fold enrichment (6-mer frequency, TF over GST control)"
same,binding signal,EHF,"1.24 fold enrichment (6-mer frequency, TF over GST control)"
same,binding signal,SPI1,"1.25 fold enrichment (6-mer frequency, TF over GST control)"
same,binding signal,SPIB,"1.26 fold enrichment (6-mer frequency, TF over GST control)"
same,binding signal,ELK3,"1.17 fold enrichment (6-mer frequency, TF over GST control)"
